PfHsp90 set2: inhibits growth of yeast expressing Plasmodium falciparum Hsp90 | S. cerevisiae expressing PfHsp90, BacTiter-Glo ATP, 48 h; yeast lacking PDR1 and PDR3 efflux regulators | inhibition, % at 9.4 µM | 310,000 compounds, 0.32% hits;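 active = every replicate shows inhibition above about 80%, whatever the replicate mean, limit read from the data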;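 also: 0% = DMSO neutral controls and 100% = 20 µM radicicol positive controls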
TIM10 inh: inhibits growth of TIM10 yeast strain | S. cerevisiae TIM10 strain growth, BacTiter-Glo luminescence, 24 h | inhibition, % at 10 µM | 330,000 compounds, 1.4% hits | AID 463195;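 active = inhibition of 40% or more at the single tested concentration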;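 also: wild-type TIM10 isogenic control strain grown at permissive 25 °C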
SKKanGAS inh: blocks kanamycin growth of S. pyogenes SKKanGAS strain; BacTiter-Glo, 6 h; inhibition, % at 7.5 µM; 300,000 compounds, 1.3% hits;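 active = mean replicate score, as percent of positive control median, at least 50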;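 also: strain carries kanamycin resistance gene driven by streptokinase promoter and grows in 40 µg/ml kanamycin; loss of luminescence reflects streptokinase promoter inhibition or plain growth inhibition; 0% = median of DMSO wells and 100% = positive control at its reference dose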
tim10-1 inh: growth inhibitors of tim10-1 mutant yeast | inhibition, % at 20 µM | 330,000 compounds, 2.2% hits | S. cerevisiae tim10-1 ts strain growth, BacTiter-Glo, 24 h | AID 463190;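 active = inhibition of at least 40%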;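 also: mutant grown at 25 °C; 0% = DMSO wells with yeast and 100% = wells holding no yeast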
tim23-1 inh: inhibits growth of tim23-1 mutant yeast; S. cerevisiae tim23-1 growth, BacTiter-Glo luminescence, 24 h; inhibition, % at 20 µM; 330,000 compounds, 1.3% hits; AID 463212;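 active = growth inhibition of the mutant yeast at or above 50%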;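 also: temperature-sensitive mutant grown at 25 °C; plate controls were DMSO-treated mutant yeast for no effect and medium wells lacking yeast for full effect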
NLRP3 yeast inh: inhibitors of NALP3 inflammasome in yeast; AID 2825; Yeast reconstituted NLRP3/ASC/caspase-1, beta-gal luminescence, 24 h; inhibition, % at 10 µM; 330,000 compounds, 0.39% hits;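 active = inhibition of 50% or more; inactive = inhibition below 50%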;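 also: plate controls were induced DMSO wells for no effect and uninduced yeast grown without galactose for full effect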
NALP3 confirm: confirmation of NALP3 inhibitors in yeast. shares compounds with NLRP3 yeast inh. yeast expressing human NALP3, luminescence. inhibition, % at 10 µM. 1,300 compounds, 81% hits. AID 435006; in the data active = inhibition above about 48%
Casp1-ASC yeast: active in yeast caspase-1-ASC counter-screen for NALP3 inhibitors; shares compounds with NLRP3 yeast inh; yeast expressing Caspase-1-ASC, luminescence counter screen; inhibition, % at 10 µM; 1,000 compounds, 66% hits
NALP3 retest: retest-confirmed inhibitor of NALP3 in yeast; shares compounds with NLRP3 yeast inh; yeast expressing human NALP3, luminescence read-out; inhibition, % at 10 µM; 1,000 compounds, 53% hits; AID 488794
tim10-1 conf: tim10-1 yeast growth inhibition, confirmed. shares compounds with tim10-1 inh. S. cerevisiae tim10-1 ts strain growth, BacTiter-Glo, 24 h. inhibition, % at 20 µM. 7,400 compounds, 56% hits;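 active = inhibition of yeast growth at or above a set limit in either of two repeat tests at 20 µM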;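 also: tim10-1 mutant grown at permissive 25 °C to find synthetic lethal compounds; 0% = DMSO yeast wells and 100% = medium wells without yeast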
TIM10 conf: TIM10 yeast growth inhibition, confirmed. shares compounds with TIM10 inh. S. cerevisiae tim10 strain growth, BacTiter-Glo luminescence, 24 h. inhibition, % at 10 µM. 4,600 compounds, 63% hits;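 active = inhibition of yeast growth at or above a set limit in either of two replicates at 10 µM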;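 also: this counterscreen used the strain with wild-type TIM10; 0% = yeast with DMSO and 100% = medium wells lacking yeast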
tim23-1 conf: confirmation of tim23-1 mutant yeast growth inhibitors; shares compounds with tim23-1 inh; S. cerevisiae tim23-1 growth, BacTiter-Glo luminescence, 24 h; inhibition, % at 20 µM; 4,400 compounds, 83% hits;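 active = inhibition above about 39% in either of two replicate wells at 20 µM, limit read from the data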;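 also: temperature-sensitive tim23-1 mutant grown at 25 °C; 0% = DMSO wells with yeast and 100% = medium wells without yeast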
* marks the source's active call; other numbers are inactive results; nt = no result shown. Rows were chosen to be rich in hits. Some 4.5% of all compounds tested hit in one or more screens of this group. Rule as the data show it, unless noted: active = inhibition above about 50%; inactive = the rest.

SMILES	PfHsp90 set2	TIM10 inh	SKKanGAS inh	tim10-1 inh	tim23-1 inh	NLRP3 yeast inh	NALP3 confirm	Casp1-ASC yeast	NALP3 retest	tim23-1 conf	others
COc1ccc(C(=O)NNC2=C(C(=O)C(F)(F)F)CCC2)cc1	3	20	5	14	18	9	nt	nt	nt	nt
COc1ccc(-c2cn3c(C)c(C(=O)N4CCN(c5ccccc5)CC4)sc3n2)cc1	15	nt	nt	nt	nt	nt	nt	nt	nt	nt
O=c1c2ccccc2nc(-c2ccc(Cl)c(Cl)c2)n1O	-16	62*	37	49*	79*	65*	42	26	33	73*	tim10-1 conf=30*;TIM10 conf=55*
COc1cccc(F)c1C(C[N+](=O)[O-])c1c(N)n(C)c(=O)n(C)c1=O (stereo not given)	103*	46*	-5	54*	82*	64*	44	56*	33	82*	tim10-1 conf=60*;TIM10 conf=52*
CC(C)Oc1ccc(/C=C(\C#N)C(=O)NC2CC2)cc1	1	-13	0	-6	10	26	nt	nt	nt	nt
CC(=O)N1CCN(C(=O)CCCNC(=O)c2ccc(Cl)cc2)CC1	-15	-1	2	9	-7	9	nt	nt	nt	nt
NNC(=O)c1c(O)c2cccc3c2n(c1=O)CCC3	-2	24	17	28	53*	62*	76*	52*	52*	38
O=C1NC(=Nc2ccccc2)S/C1=C\c1cccs1	-2	31	5	24	65*	56*	30	nt	nt	72*
CNC(=O)c1ccc(NC(=O)CCNC(=O)Nc2ccccc2)cc1	28	-6	nt	-1	3	-19	nt	nt	nt	nt
CCCCCCCCn1c2c(c(=N)c3ccccc31)CCC2	14	25	3	60*	66*	58*	73*	22	62*	63*	tim10-1 conf=51*
COc1ccc(CN(C)CCCn2cnc3c(OCc4ccccc4)ncnc32)cc1OC	6	nt	nt	nt	nt	nt	nt	nt	nt	nt
Nc1cc(C(=O)OCC(=O)Nc2cccc(S(=O)(=O)N3CCOCC3)c2)ccc1Cl	5	5	nt	-2	0	1	nt	nt	nt	nt
Cc1csc(=NC(=O)c2ccccc2)n1C	nt	44*	4	3	55*	62*	75*	73*	68*	54*	TIM10 conf=38*
O=C(Nc1ccc(S(=O)(=O)N2CCOCC2)cc1)C1CCN(S(=O)(=O)c2ccc(F)cc2)CC1	nt	-3	2	-6	-9	-1	nt	nt	nt	nt
Cn1cc(C(=O)N/N=C/c2c(O)ccc3ccccc23)ccc1=O	-8	-21	-5	-15	-12	14	nt	nt	nt	nt
N#Cc1ccc(-c2nc3cc(Cl)ccc3c(=O)n2O)cc1	4	28	30	28	50*	63*	72*	51*	64*	56*
COc1ccc(-c2ccc(SCC(=O)NCc3ccco3)nn2)cc1	-11	29	-11	31	10	-112	-1	nt	nt	nt
CCCCOc1cccc(/C=C(\C#N)C(=O)NC2CC2)c1	-5	36	4	88*	89*	51*	54*	38	32	85*	tim10-1 conf=83*
c1ccc(-c2ncc(-c3ccn[nH]3)s2)cc1	-43	49*	-5	15	56*	65*	84*	79*	64*	68*	TIM10 conf=31
Cc1c(C(=O)Nc2nc3ccccc3[nH]2)oc2ccccc12	24	62*	21	32	59*	61*	31	nt	nt	74*	TIM10 conf=30
Cc1nc(Nc2nc(CSc3nc4ccccc4[nH]3)cc(=O)[nH]2)nc2ccccc12	-22	4	12	4	17	10	nt	nt	nt	nt

Bioassay records from PubChem BioAssay.
